Among all 320,000 compounds or so, about 22,000 (6.9%) were called active. Another 27% or so got no clear call; they are omitted. Many of the other results were omitted from the sample, so actives are more common in it than they were. Values without a mark were called inactive. Calls come from the whole dose curve; as a rule, active = well fitted inhibition curve with a large enough effect; inconclusive = small, poorly fitted or top-dose-only effect, or another doubt; inactive = no such curve, though single readings can be large or run the other way.
Test: Primary qHTS for delayed death inhibitors of the malarial parasite plastid, 96 hour incubation
Settings: P. falciparum luciferase reporter growth; series mostly up to 28.7 µM; activity change, negative = inhibition: at the top concentration
Procedure, shortened: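 Delayed-death screen, second-generation endpoint: infected erythrocytes, 2% hematocrit, 0.05% parasitemia final; 96 hours at 37 C, 5% CO2; luciferase detection reagent; luminescence decrease equals reduced growth.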
% is set by controls: 0 for no effect and ±100 for the full control effect; potency is the fitted concentration of half-maximal effect.

Compound | activity change, negative = inhibition [%] | Potency
COC(=O)C1=C(C)NC2=C(C(=O)c3ccccc32)C1c1ccc(-c2ccc(C(=O)O)cc2)o1 (stereo unspecified) | 6.59 | –
CC1(C(=O)NCCc2c[nH]c3ccccc23)C=CC2(CCCCC2)N1C(=O)c1ccccc1 (stereo unspecified) | – | 11.7 µM (active)
COC(=O)C(C)n1cnc2c(nnn2-c2ccc(F)cc2)c1=O (stereo unspecified) | 39.5 | –
C=CCOc1ccc(/C=C/C(=O)OCC(=O)NCC2CCCO2)cc1 (stereo unspecified) | 14.2 | –
O=C(NCCCN1CCOCC1)c1ccccc1NS(=O)(=O)c1ccc(F)cc1 | 26.6 | –
COc1ccc(N2CC(C(=O)NCCS(=O)(=O)N3CCN(c4ccccc4)CC3)CC2=O)cc1 (stereo unspecified) | 107 | –
Cc1cc(C)n2nc(SCC(=O)NC(=O)NCc3ccco3)nc2n1 | 2.98 | –
COc1ccc(C2OC(=O)CC2C(=O)NC(C)C)cc1 (stereo unspecified) | – | 0.586 µM (active)
Cc1nc2ccc(C(=O)N3CCN(c4ccccc4)CC3)cc2s1 | -6.37 | –
Cc1cccc(C2C3=C(CCCC3=O)N=C3c4ccccc4C(=O)C32)c1 (stereo unspecified) | -12.5 | –
O=C(CN1CCCCCC1)Nc1ccc(S(=O)(=O)N2CCCCC2)cc1 | 4.97 | –
CC(/C=N/NC(=O)c1cc(-c2ccc3ccccc3c2)n[nH]1)=C\c1ccco1 | 10.6 | –
O=C(CNc1ccc(F)cc1F)NC(=O)NCc1ccco1 | 11.3 | –
COc1ccc(C2(C)ON(c3ccccc3C(F)(F)F)C2=O)cc1 (stereo unspecified) | – | 2.62 µM (active)
Cc1ccc(C(=O)N/C(=C\c2ccc(F)cc2)C(=O)NCCN2CCOCC2)cc1 | – | 6.57 µM (active)
FC(F)(F)Oc1ccc(-c2cn3cccnc3n2)cc1 | 155 | –

Compound | activity change, negative = inhibition [%] | Potency
CC(=O)c1ccc(NC(=O)Cn2c(=O)oc3ccccc32)cc1 | 0.355 | –
Cc1cccc(C(=O)NNC(=O)CSc2nnc(C(C)C)n2C)c1 | 19 | –
CCc1ccc(C(=O)NC(=S)Nc2ccccc2N2CCOCC2)cc1 | 17 | –
Cc1ccc(CSCC2Nc3ccc(C(=O)N4CCN(c5ccc(F)cc5)CC4)cc3NC2=O)cc1 (stereo unspecified) | -3.25 | –
COc1ccc(C(=O)OCC(=O)NCCCc2ccccc2)cc1OC | 9.81 | –
O=C(c1ccccc1)c1ccc(OCC(O)CN2CCCC2)cc1 (stereo unspecified) | -1.41 | –
CC(=O)Nc1ccc(C(=O)N(C2=NC(C)CS2)c2ccc(Cl)cc2)cc1 (stereo unspecified) | 4.14 | –
CCOc1ccc2nc(NCCNS(=O)(=O)c3ccccc3)c(C#N)cc2c1 | – | 13.1 µM (active)
CN(CC(=O)NCCc1ccc(F)cc1)CC(=O)Nc1ccc(F)c(F)c1F | -6.33 | –
Cc1coc2c(O)cc3c(c12)OC1(N2CCCCC2)C(=O)NCCCC31 (stereo unspecified) | – | 9.28 µM (active)
COc1ccc(N2C(=O)CCC(C(=O)N(C)C3CCCCC3)C2c2ccc(OC)c(OC)c2)cc1 (stereo unspecified) | -2.32 | –
O=C(COC(=O)c1ccc(F)cc1)NCCCc1ccccc1 | 36.7 | –
O=C(/C=C/c1cccc(F)c1)NC1CC1 | 4.57 | –
CC(NC(=O)CN(C)S(=O)(=O)c1ccc(F)cc1)C1CC2CCC1C2 (stereo unspecified) | -25.3 | –
Cc1cccc(NC(=O)CCn2c(=O)oc3ccccc32)c1 | -2.59 | –

From PubChem BioAssay AID504834 (National Center for Advancing Translational Sciences (NCATS), 2011)
